# Laboratory results published in the supplement of paper PMC10646978.
# ± gives the standard deviation.
# Tests used:
# Details in all cases: modulator concentration 10 µM
# [1] = test system: RAW-Dual (murine macrophage reporter line); assay: NF-kB reporter (SEAP) activity fold change vs agonist alone; higher = enhanced NF-kB activity
# In short: (§1)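 Overnight stimulation with a PRR agonist followed pre-incubation for 1 hour at 37 °C with compound at 10 μM final. This was done in RAW-Dual murine macrophage reporter cells seeded at 50 000 per well in 384-well plates. NF-κB (SEAP, QUANTI-Blue absorbance at 620 nm) and IRF (Lucia luciferase, QUANTI-Luc luminescence) were read from the supernatant. Each reporter's fold change relative to the mean agonist-only control on the same plate was averaged over replicate plates.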
# [2] = test system: RAW-Dual (murine macrophage reporter line); assay: IRF reporter (Lucia luciferase) activity fold change vs agonist alone; higher = enhanced IRF activity
# In short: as §1
# [3] = test system: RAW-Dual (murine macrophage reporter line); assay: viability score (confluency relative to resting cells, overnight) (fraction); higher = more viable, active = viable (0.7 or more)
# In short: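 Confluency was the readout: RAW-Dual macrophages were imaged with IncuCyte after an overnight exposure to compound at 10 μM final. IncuCyte software produced two masks over all imaged wells. The viability score expresses confluency against resting cells, and both masks had to exceed 70% of resting cells for a compound to meet the cutoff.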
# [4] = agonist: CpG ODN 1826 0.5 ug/mL
SMILES,"NF-kB reporter [1, 4]",NF-kB reporter ([1]; agonist: LPS 0.1 ug/mL),NF-kB reporter ([1]; agonist: MPLA […]),IRF reporter ([2]; agonist: 3'3'-cGAMP 10 ug/mL),IRF reporter ([2]; agonist: LPS 0.1 ug/mL),IRF reporter ([2]; agonist: MPLA […]),viability score [3]
CC(CCc1ccccc1)NCC(O)c1ccc(O)c(C(N)=O)c1.Cl (stereo not given),1.04 ± 0.15,1.18 ± 0.088,1.1 ± 0.061,0.944 ± 0.033,1.11 ± 0.095,1.22 ± 0.23,0.984 (active)
COC1CCN(c2ccc(C(=O)N3CC(n4cc(COc5ccccc5)nn4)C3)cc2)C1 (stereo not given),1.17 ± 0.099,1.13 ± 0.1,0.959 ± 0.053,0.758 ± 0.043,1.12 ± 0.076,1.08 ± 0.24,0.922 (active)
ON=C1ON=C(c2ccccc2)C1=NO,0.867 ± 0.067,0.775 ± 0.038,0.875 ± 0.078,0.176 ± 0.0086,1.29 ± 0.078,1.42 ± 0.13,0.998 (active)
CCCC(=O)Nc1ccc(N2CCCCC2)cc1,0.833 ± 0.067,0.901 ± 0.046,0.979 ± 0.09,0.895 ± 0.043,1.48 ± 0.1,1.65 ± 0.17,0.985 (active)
O=C(NCc1ccco1)C(=Cc1ccc(-c2ccccc2Cl)o1)NC(=O)c1ccccc1,0.57 ± 0.044,0.745 ± 0.052,0.791 ± 0.07,0.476 ± 0.022,0.859 ± 0.07,0.942 ± 0.11,0.996 (active)
CCN(CC)C(=O)N1CCN(C)CC1.O=C(O)CC(O)(CC(=O)O)C(=O)O,1.04 ± 0.19,0.975 ± 0.18,0.92 ± 0.065,0.895 ± 0.057,1.23 ± 0.23,1.16 ± 0.27,0.995 (active)
Cc1ccc(CSc2nc3sc4c(c3c(=O)n2-c2ccccc2)CC(C)(C)OC4)c(C)c1,0.984 ± 0.093,1.06 ± 0.075,0.91 ± 0.054,1.05 ± 0.039,1.41 ± 0.12,1.1 ± 0.21,1.02 (active)
O=C1NC(=O)[C@@H](c2cn3c4c(cccc24)CCC3)[C@@H]1c1c[nH]c2ccccc12,1.1 ± 0.051,1.02 ± 0.17,1.12 ± 0.13,0.971 ± 0.058,0.921 ± 0.18,0.948 ± 0.27,1.01 (active)
O=C(Cc1ccccc1)NCC(O)Cn1ccccc1=O (stereo not given),0.84 ± 0.037,0.9 ± 0.12,1.02 ± 0.067,1.04 ± 0.072,1.26 ± 0.25,1.43 ± 0.42,1 (active)
COC(=O)C1=C(C)NC(C)=C(C(=O)OC)C1c1c(F)cccc1Cl,0.828 ± 0.067,1.27 ± 0.072,1.42 ± 0.092,1.1 ± 0.04,1.17 ± 0.11,1.2 ± 0.23,0.979 (active)
COC(=O)Nc1nc2cc(C(=O)c3ccccc3)ccc2[nH]1,1.96 ± 0.28,1.23 ± 0.23,1.31 ± 0.13,0.093 ± 0.0033,1.04 ± 0.19,1.6 ± 0.22,0.661 (inactive)
NC(=O)c1ccc(I)c([N+](=O)[O-])c1,0.743 ± 0.25,0.842 ± 0.23,0.828 ± 0.046,0.678 ± 0.024,0.905 ± 0.32,1 ± 0.13,0.981 (active)
COc1cc2c(Nc3ccc(Br)cc3F)ncnc2cc1OCC1CCN(C)CC1,0.825 ± 0.04,1.01 ± 0.11,1.11 ± 0.094,0.975 ± 0.048,1.11 ± 0.17,1.29 ± 0.35,0.91 (active)
COc1ccc(C(=O)Nc2cccc([N+](=O)[O-])c2)cc1I,1.03 ± 0.083,1.01 ± 0.071,0.95 ± 0.081,0.801 ± 0.037,1.02 ± 0.13,1.04 ± 0.23,0.997 (active)
COc1cc(NC(=O)COc2cc(C)c(Cl)c(C)c2)cc(OC)c1,1.02 ± 0.18,0.954 ± 0.078,0.854 ± 0.098,0.93 ± 0.025,1.06 ± 0.12,1.04 ± 0.12,1 (active)
Cl.Cl.NC1=NN(c2ccc(N)cc2)CC1,0.251 ± 0.043,1 ± 0.084,0.991 ± 0.13,0.763 ± 0.035,1.34 ± 0.28,1.22 ± 0.15,1 (active)
CN1CCCC(n2nc(Cc3ccc(Cl)cc3)c3ccccc3c2=O)CC1.Cl (stereo not given),0.135 ± 0.008,0.929 ± 0.12,1.42 ± 0.26,1.12 ± 0.14,1.19 ± 0.22,1.35 ± 0.4,0.587 (inactive)
CCOC(=O)c1ccc(NC(=O)c2sc(NC(=O)c3cc(OC)c(OC)c(OC)c3)c(C(=O)OCC)c2C)cc1,1 ± 0.095,1.02 ± 0.079,0.895 ± 0.058,0.969 ± 0.025,1.53 ± 0.25,1.14 ± 0.12,1.01 (active)

SMILES,"NF-kB reporter [1, 4]",NF-kB reporter ([1]; agonist: LPS 0.1 ug/mL),NF-kB reporter ([1]; agonist: MPLA […]),IRF reporter ([2]; agonist: 3'3'-cGAMP 10 ug/mL),IRF reporter ([2]; agonist: LPS 0.1 ug/mL),IRF reporter ([2]; agonist: MPLA […]),viability score [3]
NC(=O)c1ncn([C@@H]2O[C@H](CO)[C@@H](O)[C@H]2O)c1N,1.11 ± 0.086,1.03 ± 0.051,1.04 ± 0.041,0.94 ± 0.052,0.977 ± 0.089,0.949 ± 0.12,0.994 (active)
CCCCCCCCCCC[C@@H](C[C@@H]1OC(=O)[C@H]1CCCCCC)OC(=O)[C@H](CC(C)C)NC=O,1.1 ± 0.083,0.92 ± 0.058,1.02 ± 0.044,1.04 ± 0.23,0.927 ± 0.048,0.923 ± 0.12,1 (active)
COc1ccc(C2NN(Cc3ccccc3)C3C(=O)N(C)C(=O)C23)cc1 (stereo not given),0.902 ± 0.058,0.945 ± 0.088,1.13 ± 0.086,1.26 ± 0.068,1.33 ± 0.29,1.46 ± 0.5,0.955 (active)
Nc1ncn([C@@H]2O[C@H](CO)[C@@H](O)[C@H]2O)c(=O)n1,1.55 ± 0.066,0.569 ± 0.045,1.99 ± 0.16,0.549 ± 0.035,0.433 ± 0.049,0.502 ± 0.1,0.745 (active)
COc1ccccc1-c1cc(-c2ccccc2)nc(SCC(N)=O)c1C#N,1.06 ± 0.17,0.918 ± 0.12,0.928 ± 0.073,0.596 ± 0.02,1.2 ± 0.18,1.41 ± 0.2,1 (active)
O=C(c1ccc(S(=O)(=O)N2CCCC2)cc1)N1CC(Nc2ccncn2)C1,0.978 ± 0.1,0.986 ± 0.086,0.921 ± 0.057,0.969 ± 0.071,1.23 ± 0.13,1.06 ± 0.095,1 (active)
Cc1ccc(NC(Nc2ccc(C)cc2)=C(C(Cl)=C(Cl)Cl)[N+](=O)[O-])cc1,1.01 ± 0.17,0.881 ± 0.07,1.18 ± 0.36,0.264 ± 0.01,1.29 ± 0.14,1.33 ± 0.16,0.998 (active)
O=S1(=O)N=C(SCc2ccccc2)Nc2ccc(Cl)cc21,0.76 ± 0.059,0.913 ± 0.067,1.16 ± 0.11,0.718 ± 0.074,1.08 ± 0.12,1.11 ± 0.3,1.02 (active)
CCOc1ccccc1OCCCCOc1cccc(Br)c1,0.728 ± 0.06,1.05 ± 0.075,0.968 ± 0.067,1.19 ± 0.031,1.49 ± 0.24,1.2 ± 0.2,1 (active)
Cc1ccccc1C(=O)Nc1ccc(C(=O)N2CCCC(O)c3cc(Cl)ccc32)c(C)c1 (stereo not given),1.02 ± 0.2,1.09 ± 0.15,0.92 ± 0.056,0.601 ± 0.019,1.04 ± 0.29,1.07 ± 0.13,0.998 (active)
CCOC(=O)C1=C(CC)OC(N)=C(C#N)C1c1cccc(Oc2ccc(Cl)cc2)c1 (stereo not given),0.746 ± 0.058,0.662 ± 0.05,0.769 ± 0.073,0.281 ± 0.0095,1.13 ± 0.18,1.12 ± 0.2,0.972 (active)
Cc1cc(C(=O)O)n[nH]1,1.01 ± 0.077,0.891 ± 0.15,1.03 ± 0.12,1.06 ± 0.038,1.24 ± 0.14,1.34 ± 0.2,1.02 (active)
Cc1nc2n(c(=O)c1CCN1CCC(c3noc4cc(F)ccc34)CC1)CCCC2,0.741 ± 0.18,0.982 ± 0.09,0.915 ± 0.06,0.891 ± 0.036,1.13 ± 0.3,1.03 ± 0.13,1.01 (active)
Cc1cc(C)n(N=Cc2c[nH]c3ccccc23)c(=O)c1C#N,1.08 ± 0.18,0.963 ± 0.099,1.02 ± 0.096,1.03 ± 0.032,1.4 ± 0.24,1.6 ± 0.23,1.03 (active)
Cc1ccc(O)c(N=Nc2ccc(S(=O)(=O)O)cc2)c1,1.17 ± 0.11,1.15 ± 0.085,1.07 ± 0.043,1.01 ± 0.12,1.08 ± 0.16,1.07 ± 0.15,1.01 (active)
CC(C)(C)NCC(O)COc1cccc2c1CC(O)C(O)C2 (stereo not given),1.26 ± 0.3,1 ± 0.11,1.05 ± 0.095,0.919 ± 0.045,1.04 ± 0.16,0.968 ± 0.17,0.931 (active)
C[C@]1(O)C[C@@H](c2nc(-c3ccc4ccc(-c5ccccc5)nc4c3)c3c(N)nccn32)C1,0.797 ± 0.04,1.26 ± 0.1,0.899 ± 0.08,0.593 ± 0.055,0.971 ± 0.072,0.958 ± 0.17,1 (active)
